Data on eight sequences can be found in the supplement of paper PMC6555819.

Assay in all cases: PBM binding z-score (relative to random genomic background probes); higher = stronger binding; sequences stand for … in GC…GCGATTGACAGCGTAGAATGAAGG
For assay [1], the system named is PPARg:RXRa DBDmut IVT, anti-RXR (DBD mutation: RXRa K156A/R161A, NR concentration 270 nM, RXRa partner concentration 90 nM). In a few lines:
(§1)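 Binding z-scores take random background probes as their reference. They come from custom Agilent 4×180K protein-binding microarrays incubated 1 h with ligand-free nuclear receptor dimers, with antibodies against each partner (one per run) detecting binding. Scanned fluorescence was regression-normalized.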

Assay [2] has as its system PPARg:RXRa IVT, anti-PPARg (NR concentration 270 nM, RXRa partner concentration 90 nM). In a few lines: as §1
Assay [3] relates to PPARg DBDmut:RXRa IVT, anti-PPARg (DBD mutation: PPARg1 K132A/R137A, NR concentration 270 nM, RXRa partner concentration 90 nM). In a few lines: as §1
The test system of assay [4] is PPARg DBDmut IVT, anti-PPARg (DBD mutation: PPARg1 K132A/R137A, NR concentration 270 nM). In a few lines:
as §1

The test system of assay [5] is PPARg homodimer (NR concentration 180 nM). In a few lines:
as §1

In assay [6] the test system is PXR:RXRa (NR concentration 270 nM, RXRa partner concentration 90 nM). Put shortly:
as §1

The test system of assay [7] is PXR homodimer (NR concentration 270 nM). Put shortly: as §1
Assay [8] has as its system RARa:RXR (NR concentration 270 nM, RXRa partner concentration 90 nM). In a few lines: as §1
In assay [9] the test system is RARa homodimer (NR concentration 270 nM). Put shortly: as §1
Assay [10] deals with RARb:RXRa (NR concentration 270 nM, RXRa partner concentration 90 nM). In a few lines: as §1
The subject of assay [11] is RARb homodimer (NR concentration 270 nM). In a few lines:
as §1

Assay [12] concerns RARg:RXRa (NR concentration 270 nM, RXRa partner concentration 90 nM). Put shortly:
as §1

The subject of assay [13] is RARg homodimer (NR concentration 270 nM). Put shortly: as §1
Assay [14] has as its system RXRa DBDmut IVT, anti-RXR (DBD mutation: RXRa K156A/R161A, NR concentration 90 nM). Put shortly:
as §1

In assay [15] the test system is RXRa homodimer (NR concentration 180 nM). Put shortly: as §1
Assay [16] deals with THRa:RXRa (NR concentration 90 nM, RXRa partner concentration 90 nM). Put shortly:
as §1

The subject of assay [17] is THRa homodimer (NR concentration 90 nM). Put shortly:
as §1

Assay [18] deals with VDR homodimer (NR concentration 270 nM). In a few lines: as §1

For the sequence CAAACTAGGTCACAGAGGCCAAAGTCCGTGCGTA, the PBM binding z-score in [1] was 8.22; in assay [2], 8.69; in assay [3], 7.35; in assay [4], 2.65; in [5], 3.4; in [6], 3.51. For the same sequence, the PBM binding z-score in [7] is 2.61; in assay [8], 3.27; in assay [9], 0.794; in [10] it was 4.23; in [11] it was 3.73; in assay [12], 4.88. For the same sequence, the PBM binding z-score in assay [13] was 5.37; in assay [14], 2.45; in assay [15], 3.63; in assay [16] it was 3.66; in assay [17], 1.54; in assay [18], 2.62.
As to CTCAAAAGGTCGTGCTCAGGTGAGTATACCAAAC, the PBM binding z-score in assay [1] is 1.02; in [2], 2.03; in assay [3] it was 0.582; in assay [4], 0.851; in [5] it was 1.51; in assay [6] it was 3.24. Moreover, the PBM binding z-score amounted to 0.288 in [7]; 4.2 in [8]; 0.127 in assay [9]; 4.03 in assay [10]; 2.79 in [11]; 5.29 in assay [12]. Further, the PBM binding z-score in [13] worked out at 3.99; in [14], 2.02; in [15], 4.73; in assay [16], 4.13; in assay [17] it was 1.02; in [18], 0.794.
Consider TCTAGCAGGCCAGAGGGTCATTCAAGAGGTACGG, for which the PBM binding z-score was 0.912 in assay [1]; 0.374 in assay [2]; -1.21 in assay [3]; -1.66 in assay [4]; 0.751 in [5]; 2.2 in assay [6]. Also, the PBM binding z-score was -0.364 in [7]; 2.79 in assay [8]; -0.545 in [9]; 2.17 in [10]; 2.65 in assay [11]; 2.78 in [12]. Besides, the PBM binding z-score was 2.02 in [13]; 0.504 in assay [14]; 2.87 in assay [15]; 1.83 in assay [16]; -0.373 in [17]; 1.28 in [18].
On to TAGCCTAGGTCAGATGGGGCCAGTATACGCTATA, for which the PBM binding z-score is 1.03 in assay [1]; 1.7 in assay [2]; -0.854 in assay [3]; -0.361 in assay [4]; 0.556 in [5]; 3.45 in assay [6]. Further, the PBM binding z-score in assay [7] was -0.272; in [8], 1.24; in assay [9] it was -0.56; in [10] it was 3.42; in assay [11], 2.71; in assay [12], 2.98. Further, the PBM binding z-score in assay [13] is 3.65; in assay [14] it was -0.279; in [15] it was 1.62; in assay [16] it was 4.6; in [17], 0.386; in assay [18] it was 0.0236.
For CCTACTGGGCCAACAGGTCATTGATATCAACGTT, the PBM binding z-score in [1] is 4.64; in [2] it was 4.84; in assay [3], 0.0699; in [4], 0.305; in [5] it was 1.23; in assay [6], 1.92. For the same sequence, the PBM binding z-score was 0.325 in assay [7]; 2.13 in assay [8]; -0.373 in assay [9]; 2.12 in assay [10]; 2.5 in [11]; 2.56 in assay [12]. The PBM binding z-score in assay [13] was found to be 2.13; in assay [14], 0.159; in [15] it was 1.91; in assay [16] it was 1.63; in assay [17], 0.207; in assay [18], 0.761.
For the sequence ATAGAAAGGTCGAGGTGAGTATAGAGAAAGGGAA, the PBM binding z-score was found to be 0.449 in [1]; 1.99 in assay [2]; 1.74 in assay [3]; 0.872 in assay [4]; 2.34 in assay [5]; 2.55 in assay [6]. Besides, the PBM binding z-score in assay [7] is 0.613; in assay [8], 3.6; in [9], 1.71; in assay [10] it was 4; in assay [11] it was 2.6; in assay [12], 4.22. Besides, the PBM binding z-score in [13] is 4.22; in assay [14] it was 0.887; in [15], 4.17; in [16], 2.93; in assay [17], 0.985; in [18] it was 0.537.
Take GGAACAAGGGCAAGTTGATAGCAGAGTTTGATGG: the PBM binding z-score in [1] was 2.92; in [2] it was 1.97; in assay [3], -0.205; in [4] it was -0.563; in [5], 0.831; in assay [6] it was 0.589. For the same sequence, the PBM binding z-score in assay [7] stood at 1.08; in [8] it was 0.364; in [9], 0.91; in assay [10], 2.71; in [11], 1.92; in assay [12], 1.5. The PBM binding z-score in [13] was 2.02; in assay [14] it was 1.47; in assay [15], 0.773; in assay [16], 1.14; in [17] it was 0.372; in assay [18], 1.27.
Consider CAAACTAGCTCAAAGGTCAAAGTCGAGCCAACCA, for which the PBM binding z-score turned out to be 1.24 in assay [1]; 4.54 in assay [2]; 0.599 in [3]; 0.63 in [4]; 4.6 in assay [5]; 5.37 in assay [6]. The PBM binding z-score worked out at 1.71 in assay [7]; 6.39 in [8]; 2.49 in assay [9]; 4.76 in assay [10]; 4.79 in [11]; 6.22 in assay [12]. Moreover, the PBM binding z-score was found to be 5.63 in assay [13]; 1.66 in assay [14]; 7.07 in [15]; 3.53 in [16]; 0.75 in assay [17]; 2.62 in [18].
